IDE exosite inh: exo-site inhibitors of human insulin-degrading enzyme; purified IDE, FL-6b probe fluorescence polarization; stronger effect = lower value; actives 6.3% (n = 17,000); P14735; AID 1259349; z-score at 20 µM;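 active means z-score of -3 or lower, meaning strong loss of probe binding signal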;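 further: His-tagged human IDE residues 42-1019 made in E. coli with 30 nM FL-6b probe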
* = called active by the depositor; ! = not confirmed by another sample. Only a selection was taken, and hits are over-represented in it overall.

SMILES | IDE exosite inh
Cn1cnc(S(=O)(=O)N2C[C@@H](O)COC[C@@H]3O[C@H](CC(=O)NCc4cccc(F)c4)CC[C@H]32)c1 | -0.419
CCCNC(=O)N1C[C@@H]2N[C@H](C1)C2c1ccc(-c2ccc(OC)cc2)cc1 (stereo not given in full) | -0.564
O=C(C[C@H]1C=C[C@H](NC(=O)Nc2cccc(F)c2)[C@H](CO)O1)NCC1CCCCC1 | 0.297
COc1cccc(CN2C[C@@H]3N[C@H](C2)C3c2ccc(-c3ccccc3OC)cc2)c1 (stereo not given in full) | -8.57*!
C[C@@H]1CCCCO[C@@H](CN(C)S(=O)(=O)c2cn(C)cn2)[C@H](C)CN([C@H](C)CO)C(=O)c2cc(N(C)C)ccc2O1 | 1.48
N#C[C@H]1[C@H](c2ccccc2)[C@@H](CO)N1C(=O)CN1CCOCC1 | 4.71
COc1ccc(-c2ccc([C@@H]3[C@@H](C#N)N(C(=O)c4cccnc4)[C@H]3CO)cc2)cc1 | 2.85
COc1ccc(-c2ccc([C@@H]3[C@H]4CN(C(=O)NC(C)C)CC(=O)N4[C@H]3CO)cc2)cc1 | -0.327
OC[C@H]1[C@H](c2ccc(-c3ccccc3F)cc2)[C@@H]2CN(Cc3ccncc3)CCCCN12 | 3.48
O=C(C1CC1)N1CC(=O)N2[C@@H](CO)[C@H](c3ccc(C#Cc4cccc(F)c4)cc3)[C@@H]2C1 | -5.82*
CN1C(=O)c2cc(NC(=O)Nc3ccccc3Cl)ccc2OC[C@H]2O[C@H](CC(=O)O)CC[C@@H]21 | -6.19*
O=C(C1CC1)N1CC(=O)N2[C@H](CO)[C@H](c3ccc(-c4cccnc4)cc3)[C@H]2C1 | -0.842
O=C(c1ccccc1)N1CC(=O)N2[C@@H](CO)[C@H](c3ccc(C4=CCCC4)cc3)[C@@H]2C1 | 2.09
CCCC#Cc1ccc([C@@H]2[C@@H](CO)N3C(=O)CN(C(=O)c4ccc(F)cc4)C[C@H]23)cc1 | -0.198
Cn1cnc(S(=O)(=O)N2CCCCN3[C@H](C2)[C@@H](c2ccc(-c4ccccc4F)cc2)[C@@H]3CO)c1 | -0.202
COc1ccccc1-c1ccccc1[C@H]1[C@@H](C#N)N(C(=O)CN(C)C)[C@H]1CO | -0.877
O=S(=O)(c1cccs1)N1CCCCN2[C@@H](CO)[C@@H](c3ccc(-c4ccccc4)cc3)[C@@H]2C1 | 2.21
COc1ccccc1-c1ccc([C@@H]2[C@@H](C#N)N(C(=O)NC3CCCCC3)[C@@H]2CO)cc1 | -10.5*
O=C(Cc1ccccn1)N[C@H]1CC[C@H](CCNS(=O)(=O)c2cccc(F)c2)O[C@H]1CO | 0.677
CCCNC(=O)N1CC(=O)N2[C@H](C1)[C@@H](c1ccc(-c3ccc(C)cc3)cc1)[C@@H]2CO | -2.44
COc1ccccc1C#Cc1ccc([C@H]2[C@@H](CO)N3CCCCN(C(=O)C4CCC4)C[C@@H]23)cc1 | -7.57*
O=C(C1CCCCC1)N1CC(=O)N2[C@H](CO)[C@@H](c3ccc(-c4ccccc4F)cc3)[C@H]2C1 | -0.658
O=C(Nc1ccccc1)N1CCCCN2[C@H](CO)[C@@H](c3ccc(-c4ccccc4)cc3)[C@@H]2C1 | -0.184
CN(C)C(=O)c1cccc(-c2ccc([C@@H]3[C@@H](C#N)N(C(=O)C4CCCCC4)[C@H]3CO)cc2)c1 | 1.61
O=C(C1CCCCC1)N1CC(=O)N2[C@H](C1)[C@@H](c1ccc(C#Cc3cccc(F)c3)cc1)[C@@H]2CO | -0.0895
SMILES | IDE exosite inh
N#C[C@@H]1N[C@@H](CO)[C@H]1c1ccc(-c2cccc(F)c2)cc1 | -0.708
COc1cccc(C#Cc2ccc([C@H]3[C@H]4CN(C(=O)C5CC5)CC(=O)N4[C@H]3CO)cc2)c1 | -7.3*
OC[C@@H]1[C@@H](c2ccc(-c3cccc(F)c3)cc2)[C@@H]2CN(CCC(F)(F)F)CCCCN12 | 3.76
COc1ccc(S(=O)(=O)Nc2ccc3c(c2)CC(=O)N([C@H](C)CO)C[C@@H](C)[C@H](CN(C)C(=O)Nc2c(C)noc2C)O3)cc1 | 0.888
O=C(Cc1cccnc1)N1CC(=O)N2[C@H](C1)[C@H](c1ccc(C3=CCCC3)cc1)[C@@H]2CO | 2.61
COc1ccc(-c2ccc([C@H]3[C@H]4CN(CC5CCOCC5)CCCCN4[C@H]3CO)cc2)cc1 | 0.748
Cc1cccc(-c2ccc([C@H]3[C@H](CO)N4CCCCN(S(=O)(=O)c5cccc(C)c5)C[C@@H]34)cc2)c1 | 1.1
Cc1cccc(S(=O)(=O)N2CCCCN3[C@@H](CO)[C@@H](c4ccc(-c5cccnc5)cc4)[C@@H]3C2)c1 | -3.26*
O=C(c1ccc(F)cc1)N1CCCCN2[C@H](CO)[C@@H](c3ccc(/C=C/c4ccccc4)cc3)[C@H]2C1 | -2.34
O=C(c1ccncc1)N1CC(=O)N2[C@H](CO)[C@H](c3ccc(-c4ccccc4)cc3)[C@H]2C1 | -2.9
COc1ccc(C(=O)Nc2ccc3c(c2)C(=O)N(C)[C@@H]2CC[C@H](CC(=O)NCC4CC4)O[C@H]2CO3)cc1 | 0.327
CN1C[C@@H](O)COC[C@@H]2O[C@H](CC(=O)NC3CCCC3)CC[C@H]21 | 1.09
COc1ccc(-c2ccc(C3[C@@H]4CN(C(=O)c5ccc(F)cc5)C[C@H]3N4)cc2)cc1 (stereo not given in full) | 1.2
CCCC#Cc1ccc([C@H]2[C@H](CO)N3CCCCN(Cc4ccncc4)C[C@@H]23)cc1 | -0.409
OC[C@H]1[C@H](c2ccc(-c3ccccc3F)cc2)[C@@H]2CN(Cc3cccnc3)CCCCN12 | 2.57
NCC[C@H]1CC[C@@H](NS(=O)(=O)c2ccc(Cl)cc2)[C@H](CO)O1 | 0.818
C[C@H](CO)N1C[C@H](C)[C@H](CN(C)C(=O)Nc2ccc3c(c2)OCO3)OCc2ccccc2-c2c(n(C)c3ccccc23)C1=O | 0.169
O=C(Nc1ccc(Cl)cc1)N1C[C@@H]2[C@H](c3ccccc31)[C@H](CO)N2CC1CCCCC1 | -0.584
C[C@H](O)C#Cc1ccc([C@H]2[C@@H](CO)N3CCCCN(C(=O)c4ccc(F)cc4)C[C@H]23)cc1 | 0.811
CN1C(=O)c2cc(NC(=O)Nc3ccccc3Cl)ccc2OC[C@H]2O[C@@H](CC(=O)NCCCN3CCOCC3)CC[C@@H]21 | -6.1*
CCC(=O)N1CCCCN2[C@H](C1)[C@@H](c1ccc(C#Cc3ccccc3F)cc1)[C@@H]2CO | -6.53*
CCCC#Cc1ccc([C@@H]2[C@H](CO)N3CCCCN(Cc4cncnc4)C[C@@H]23)cc1 | 0.0514
O=C(C1CCCC1)N1CC(=O)N2[C@H](C1)[C@@H](c1ccc(C#CC3CCCC3)cc1)[C@@H]2CO | 1.74
O=C(C1CCC1)N1C[C@@H]2N[C@H](C1)C2c1ccc(/C=C/c2ccccc2)cc1 (stereo not given in full) | -1.7
COc1ccccc1NC(=O)N1CCCCN2[C@H](CO)[C@@H](c3ccc(-c4cccc(C)c4)cc3)[C@@H]2C1 | -2.84
SMILES | IDE exosite inh
CN1CCCCN2[C@H](CO)[C@@H](c3ccc(-c4ccccc4)cc3)[C@H]2C1 | -0.225
CN(C[C@H]1[C@H](c2ccccc2)[C@@H](CO)N1CC1CC1)C(=O)c1ccc(F)cc1 | -0.127
COc1ccccc1S(=O)(=O)N1[C@@H]2CNC[C@H]1C2c1ccc(/C=C/c2ccccc2)cc1 (stereo not given in full) | -5.24*!
COc1cccc(C#Cc2ccc([C@@H]3[C@@H](CO)N(C(=O)C4CCCCC4)[C@H]3C#N)cc2)c1 | 4.66
CN(C)CC(=O)N1[C@H](CO)[C@H](c2ccc(-c3ccccc3F)cc2)[C@@H]1C#N | 0.677
O=C(Nc1ccccc1F)N1CCCCN2[C@H](C1)[C@@H](c1ccc(/C=C/c3ccccc3)cc1)[C@@H]2CO | -2.72

Source: PubChem
